From PubChem BioAssay (NCI)
Compounds without any hit were thinned out: in the full panel of roughly 83,000, 20% have a hit.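 Single-concentration screen, 48 h exposure, 96-well plates. Endpoint: percent growth. Below 10 = active.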 Active and inactive are the calls of the source.

Legend:
Assay in all cases: NCI-60 one-dose screen, 48 h (100 = growth as untreated, 0 = no growth, -100 = all killed)
NCI-H226 lung = conditions: 10 µM
NCI-H322M lung = conditions: 10 µM
HOP-62 NSCLC = conditions: 10 µM
NCI-H460 lung = conditions: 10 µM
NCI-H522 lung = conditions: 10 µM
A549/ATCC NSCLC = conditions: 10 µM
DU-145 prostate = conditions: 10 µM
K-562 leukemia = conditions: 10 µM
SF-539 CNS = conditions: 10 µM
M14 melanoma = conditions: 10 µM
HCT-15 colon = conditions: 10 µM
HT29 colon = conditions: 10 µM
SNB-75 CNS = conditions: 10 µM
SNB-19 CNS = conditions: 10 µM
U251 CNS = conditions: 10 µM
MOLT-4 leukemia = conditions: 10 µM
SR leukemia = conditions: 10 µM
RPMI-8226 leukemia = conditions: 10 µM
SK-OV-3 ovarian = conditions: 10 µM
MDA-MB-468 breast = conditions: 10 µM unless noted

Row | SMILES | growth (NCI-H226 lung) | growth (NCI-H322M lung) | growth (HOP-62 NSCLC) | growth (NCI-H460 lung) | growth (NCI-H522 lung) | growth (A549/ATCC NSCLC) | growth (DU-145 prostate) | growth (K-562 leukemia) | growth (SF-539 CNS) | growth (M14 melanoma) | growth (HCT-15 colon) | growth (HT29 colon) | growth (SNB-75 CNS) | growth (SNB-19 CNS) | growth (U251 CNS) | growth (MOLT-4 leukemia) | growth (SR leukemia) | growth (RPMI-8226 leukemia) | growth (SK-OV-3 ovarian) | growth (MDA-MB-468 breast)
1 | Cc1ccc(-c2nc(C#N)c(S(=O)(=O)N3CCN(S(C)(=O)=O)CC3)o2)cc1 | 85.6% (inactive) | 98.8% (inactive) | 95.6% (inactive) | 79.9% (inactive) | -86.6% (active) | 92.9% (inactive) | 68.7% (inactive) | 6.88% (active) | 40.3% (inactive) | 22.6% (inactive) | -74.5% (active) | -6.5% (active) | 107% (inactive) | 93.9% (inactive) | 78.7% (inactive) | 0.383% (active) | 1.13% (active) | 4.64% (active) | 105% (inactive) | -68.5% (active)
2 | Nc1nnc(-c2c[nH]c3ncc(Br)cc23)c(-c2c[nH]c3ccc(Br)cc23)n1 | 35.8% (inactive) | 63% (inactive) | 44.5% (inactive) | 26.5% (inactive) | 21.9% (inactive) | 48.7% (inactive) | 32.5% (inactive) | 15.2% (inactive) | 19.9% (inactive) | 34.5% (inactive) | 31.7% (inactive) | 30.9% (inactive) | 43.4% (inactive) | 46.7% (inactive) | 38.3% (inactive) | 5.25% (active) | 6.57% (active) | 10.9% (inactive) | 66.6% (inactive) | 8.52% (active)
3 | C#C[C@]1(O)CC[C@H]2[C@@H]3CC=C4c5sc(Nc6ccc(N(C)C)cc6)nc5CC[C@]4(C)[C@H]3CC[C@@]21C | -43.2% (active) | 42.5% (inactive) | 10.7% (inactive) | 7.37% (active) | -57.1% (active) | 20.5% (inactive) | -8.05% (active) | 4% (active) | -75.7% (active) | -12.3% (active) | -37.5% (active) | -53.5% (active) | 33.8% (inactive) | 18.1% (inactive) | -75% (active) | -6.03% (active) | 9.05% (active) | -42% (active) | -39.5% (active) | -56.3% (active)
4 | COc1cc(C2CC(c3ccccc3)=Nc3c(N)nc(N)nc3N2)ccc1Oc1nc(NCCO)nc(N2CCOCC2)n1 (stereo not given) | 92.5% (inactive) | 90.6% (inactive) | 106% (inactive) | 110% (inactive) | 97.7% (inactive) | 107% (inactive) | 115% (inactive) | 91.3% (inactive) | 97.5% (inactive) | 104% (inactive) | 99.4% (inactive) | 112% (inactive) | 84.3% (inactive) | 89.8% (inactive) | 98.1% (inactive) | 91.3% (inactive) | 66% (inactive) | 104% (inactive) | 115% (inactive) | 88% (inactive)
5 | COc1ccc(Cn2cc(C#N)c(N)c2C(C)=O)c(OC)c1 | 102% (inactive) | 103% (inactive) | 105% (inactive) | 108% (inactive) | 104% (inactive) | 103% (inactive) | 107% (inactive) | 103% (inactive) | 96.2% (inactive) | 99.8% (inactive) | 102% (inactive) | 117% (inactive) | 111% (inactive) | 105% (inactive) | 105% (inactive) | 105% (inactive) | 106% (inactive) | 105% (inactive) | 99.8% (inactive) | 99.5% (inactive)
6 | CCOC(=O)C1=C(N)N(c2ccc(C)cc2)C2=C(C(=O)CC(C)(C)C2)C1c1ccccc1Br (stereo not given) | 84.9% (inactive) | 99% (inactive) | 90.8% (inactive) | 53.5% (inactive) | 67.5% (inactive) | 80.9% (inactive) | 102% (inactive) | 50.6% (inactive) | 104% (inactive) | 83% (inactive) | 58.4% (inactive) | 62.5% (inactive) | 87.2% (inactive) | 86.7% (inactive) | 80.7% (inactive) | 29.1% (inactive) | 65.7% (inactive) | 35.5% (inactive) | 91.9% (inactive) | 77% (inactive)
7 | O=C(CN1CCN(c2ncnc3c2cnn3-c2ccccc2)CC1)Nc1ccc(Br)cc1 | 62.5% (inactive) | 77.2% (inactive) | 84.6% (inactive) | 57.7% (inactive) | -80.3% (active) | 75.2% (inactive) | 67.9% (inactive) | 42.8% (inactive) | 82.3% (inactive) | 59.3% (inactive) | 45.2% (inactive) | 73.3% (inactive) | 80.9% (inactive) | 69.3% (inactive) | 76.2% (inactive) | 15% (inactive) | 40.3% (inactive) | 42.6% (inactive) | 76.7% (inactive) | 49.2% (inactive)
8 | COC(=O)CNC(=O)COc1c(OC)c(OC)cc2oc(-c3cccc(C(=O)Nc4ccc(Cl)cc4)c3)cc(=O)c12 | -51.4% (active) | 76.6% (inactive) | -34.4% (active) | 12.6% (inactive) | 64.9% (inactive) | 75.4% (inactive) | 33.6% (inactive) | 50% (inactive) | 16% (inactive) | 7.29% (active) | 67.7% (inactive) | 58.4% (inactive) | 85.1% (inactive) | 25.9% (inactive) | 11.7% (inactive) | 88.6% (inactive) | 61.2% (inactive) | 53.7% (inactive) | 82.2% (inactive) | 94.6% (inactive)
9 | Fc1ccc(-c2csc(Nc3cccc(Nc4nc(-c5ccc(F)cc5)cs4)c3)n2)cc1 | 51.5% (inactive) | 60.1% (inactive) | 72.7% (inactive) | 40.4% (inactive) | 6.23% (active) | 62.8% (inactive) | 67.7% (inactive) | 36% (inactive) | 70.9% (inactive) | 66.8% (inactive) | 52.5% (inactive) | 62.3% (inactive) | 95.2% (inactive) | 70.2% (inactive) | 62.7% (inactive) | 46.4% (inactive) | 51.4% (inactive) | 49.5% (inactive) | 86.8% (inactive) | 38.6% (inactive)
10 | COc1ccccc1-n1cc(C#N)c(N)c1C(=O)c1ccc(Cl)cc1Cl | 34.5% (inactive) | 48% (inactive) | 38.2% (inactive) | 12.5% (inactive) | -55.6% (active) | 41.9% (inactive) | 35.4% (inactive) | 12.5% (inactive) | -0.792% (active) | 20.4% (inactive) | 24.4% (inactive) | -14.7% (active) | -22.8% (active) | 30.1% (inactive) | 16.6% (inactive) | 20.3% (inactive) | 11.5% (inactive) | 14.7% (inactive) | 14.9% (inactive) | 15.8% (inactive)
11 | COc1cc2oc(-c3cccc(C(=O)Nc4ccc(Cl)cc4)c3)cc(=O)c2c(OCCN)c1OC | -76.6% (active) | -93.7% (active) | -62.7% (active) | -87.2% (active) | -87.1% (active) | -58.3% (active) | -99% (active) | -43.9% (active) | -83.2% (active) | -89.7% (active) | -76.6% (active) | -91.2% (active) | -73.5% (active) | -78.7% (active) | -84.2% (active) | -59.2% (active) | -48.6% (active) | -64.2% (active) | -84.6% (active) | -73.4% (active)
12 | CC1(C)CC[C@]2(C(=O)O)CC[C@]3(C)C(=CCC4[C@@]5(C)C[C@@H](O)[C@@H]6OC(c7cccc(F)c7)OC[C@@]6(C)C5CC[C@]43C)C2C1 (stereo not given in full) | 39.9% (inactive) | 34.2% (inactive) | 49.5% (inactive) | 27.6% (inactive) | 8.76% (active) | 19.8% (inactive) | 36.7% (inactive) | 21.1% (inactive) | 70.2% (inactive) | 46% (inactive) | 23% (inactive) | 28.1% (inactive) | 81.6% (inactive) | 45.7% (inactive) | 11.6% (inactive) | 18.5% (inactive) | 22.4% (inactive) | 21.1% (inactive) | 82.7% (inactive) | 23.5% (inactive)
13 | COc1ccc(C2OC[C@@]3(C)C4CC[C@]5(C)C(CC=C6C7CC(C)(C)CC[C@]7(C(=O)O)CC[C@]65C)[C@@]4(C)C[C@@H](O)[C@@H]3O2)cc1 (stereo not given in full) | 84.5% (inactive) | 83.5% (inactive) | 95.5% (inactive) | 69.1% (inactive) | 57.1% (inactive) | 39% (inactive) | 76.3% (inactive) | 44% (inactive) | 95.7% (inactive) | 96.8% (inactive) | 56% (inactive) | 70.8% (inactive) | 97% (inactive) | 90.9% (inactive) | 50.7% (inactive) | 47.2% (inactive) | 54.7% (inactive) | 40.3% (inactive) | 132% (inactive) | 75.9% (inactive)
14 | COc1ccc(-n2c(SCC(=O)NNS(=O)(=O)c3ccccc3)nc3ccc(Cl)cc3c2=O)cc1 | 91% (inactive) | 98.1% (inactive) | 96.6% (inactive) | 115% (inactive) | 86.5% (inactive) | 106% (inactive) | 113% (inactive) | 99.5% (inactive) | 97.6% (inactive) | 104% (inactive) | 92% (inactive) | 114% (inactive) | 98.7% (inactive) | 98.6% (inactive) | 101% (inactive) | 93.4% (inactive) | 78.9% (inactive) | 99% (inactive) | 66.1% (inactive) | 102% (inactive)
15 | COc1cc(Nc2nc(O)c(/C=C3\C=Nc4ccccc43)s2)cc(OC)c1OC | -46.5% (active) | -47.7% (active) | -65.9% (active) | -77.6% (active) | -13.6% (active) | -69.4% (active) | -57.6% (active) | 3.33% (active) | -85.3% (active) | -18.7% (active) | -0.515% (active) | -50.7% (active) | -63.8% (active) | -39.4% (active) | -79.8% (active) | 2.95% (active) | 2.6% (active) | -25.1% (active) | -59.3% (active) | -19.9% (active)
